Results as given in PubChem BioAssay (NCATS).
Inconclusive results are not listed. A call without a number means that no potency is given here. Calls of active or inactive are those of the source. Calls follow the shape of the dose curve; as a rule, active = well fitted curve in the direction sought with a large enough effect; inconclusive = small, poorly fitted or top-dose-only effect, or another doubt; inactive = no such curve, though single readings can be large; an effect the other way counts as inactive or inconclusive.

Columns and labels:
[1] = target: Cytochrome P450 3A7 (Homo sapiens) (UniProt P24462); assay: Cytochrome P450 family 3 subfamily A member 7 (CYP3A7) small molecule antagonists: luciferase biochemical qHTS assay (AID 1963596); also: nearly all actives have a fitted effect of over 40% in size
Summary of the method: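 Recombinant CYP3A7 P450-Glo luminescent assay: enzyme-proluciferin substrate mix preincubated with compound 10 min at room temperature, reaction started with NADPH regeneration system for 1 h. Luciferin detected by luminescence; ketoconazole as positive control.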

[2] = Viability qHTS for spleen associated tyrosine kinase inhibitor (SYKi) naive MV4-11 cells (AID 1963823); also: nearly all actives have a fitted effect of over 40% in size
Summary of the method: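 SYKi-naive MV4-11 AML cells, 500 per well, were exposed to library compounds for 72 hr at 37 C, 5% CO2. Viability was then read by CellTiter-Glo luminescence after 10 min at room temperature.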

[3] = Viability qHTS for spleen associated tyrosine kinase inhibitor (SYKi) drug resistant MV4-11 cells (AID 1963824); also: nearly all actives have a fitted effect of over 35% in size
Summary of the method: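 SYK inhibitor-resistant MV4-11 AML cells, 500 per well, added to predispensed compounds and incubated 72 hr at 37 C, 5% CO2. Viability measured by CellTiter-Glo luminescence after 10 min at room temperature.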
Potency is read from the fitted curve at half-maximal effect.

Cytochrome P450 3A7 (Homo sapiens), sequence (P24462 whole entry, looked up): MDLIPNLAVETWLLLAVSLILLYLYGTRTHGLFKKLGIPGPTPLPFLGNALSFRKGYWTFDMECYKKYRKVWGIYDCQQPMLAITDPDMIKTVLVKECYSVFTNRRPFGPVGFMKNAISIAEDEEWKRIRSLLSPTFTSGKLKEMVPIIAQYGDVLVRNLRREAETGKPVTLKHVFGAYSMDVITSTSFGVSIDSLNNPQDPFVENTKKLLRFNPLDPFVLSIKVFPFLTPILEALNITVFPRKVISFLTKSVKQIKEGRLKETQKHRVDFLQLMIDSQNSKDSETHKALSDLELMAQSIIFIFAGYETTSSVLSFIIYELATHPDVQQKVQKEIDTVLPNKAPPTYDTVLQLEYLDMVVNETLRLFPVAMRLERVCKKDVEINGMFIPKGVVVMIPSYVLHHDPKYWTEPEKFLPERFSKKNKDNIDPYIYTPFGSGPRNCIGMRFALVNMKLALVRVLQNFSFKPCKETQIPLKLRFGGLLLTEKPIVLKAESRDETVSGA

| SMILES | Potency [1] | Potency [2] | Potency [3] |
| --- | --- | --- | --- |
| CN(C)CCCNc1nc(CN2CCN(C(c3ccc(Cl)cc3)c3ccc(Cl)cc3)CC2)nc2ccccc12 | inactive | 2.06 µM (active) | 3.26 µM (active) |
| Cn1ncnc1COc1nn2c(-c3cc(F)ccc3F)nnc2cc1C(C)(C)C | 4.47 µM (active) | inactive | inactive |
| COc1ccc(-c2ccc(-c3cn(C(=O)N4CCCCC4c4ccccc4)nn3)cc2)cc1 (stereo unspecified) | inactive | inactive | 0.517 µM (active) |
| CNC(=O)Nc1ccc(OC)c(NC(=O)NC(=O)c2cc(F)c(F)cc2Cl)c1 | inactive | inactive | inactive |
| C1N2CN3CN1CN(C2)C3 | inactive | inactive | inactive |
| CCOC(=O)N1CCC(N2CCC[C@@H](NC(=O)c3ccccc3C)C2)CC1 | inactive | 16.4 µM (active) | 14.6 µM (active) |
| CN(C)CCC(c1ccccc1)c1ccccn1 (stereo unspecified) | inactive | inactive | inactive |
| O=C(Cn1c2ccccc2c2nc3n(c(=O)c21)CCS3)N1CCCC1 | inactive | inactive | inactive |
| CC(C)C[C@@H](C(=O)N[C@@H](Cc1ccc(OCc2ccccc2)cc1)C(=O)NC(C)(C)C)N(C)Cc1ccc(C(C)(C)C)cc1 | inactive | inactive | 3.66 µM (active) |
| CC(C)(C)C1CCN(C(=O)n2ncc(C(O)(c3ccccc3)c3ccccc3)n2)CC1 | inactive | 20.6 µM (active) | 8.2 µM (active) |
| COC(=O)c1cc(Br)cnc1N1CCC(NC2CCCCC2)C(O)C1 (stereo unspecified) | inactive | inactive | inactive |
| CN1CCN(c2nc(-c3ccc(C(=O)NC4(C(=O)NCC#N)CCCCC4)cc3)cs2)CC1 | inactive | inactive | inactive |
